Reference: PubChem BioAssay (NCI)
Values joined by “and” are separate entries in the source; they are usually repeats but may differ in a detail not shown here. Identical values can stand only once. The panel holds about 83,000 compounds, 20% with a hit somewhere; the sample as a whole holds those more often.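 Method: cells in 96-well plates; compound added at one concentration; 48 h incubation; percent growth measured; values under 10 scored active.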 Active and inactive are the calls of the source.

system: NCI-H322M lung; test: NCI-60 one-dose screen, 48 h (100 = growth as untreated, 0 = no growth, -100 = all killed); settings: 10 µM unless noted

Row | Structure (SMILES) | growth
1 | OCCN1CCN(CCO)CC1 | 106% (inactive) and 85.9% (inactive) and 115% (inactive)
2 | CC1=C(/C=C/C(C)=C/C=C/C(C)=C/C=N/NC(=S)NC(=S)N/N=C/C=C(C)/C=C/C=C(C)/C=C/C2=C(C)CCCC2(C)C)C(C)(C)CCC1 | 85.1% (inactive) and 63.8% (inactive)
3 | NC(=O)NO | 107% (inactive) and 77.1% (inactive)
4 | CN(Cc1ccccc1)Cc1ccccc1 | 81.3% (inactive)
5 | O=C(Cc1cccc2ccccc12)N/N=C/c1ccc2c(c1)CCC2 | 84.3% (inactive)
6 | O=C(CN1CCN(c2cc3c(cc2F)c(=O)c(C(=O)O)cn3C2CC2)CC1)Nc1ccc(Cl)cc1 | 53.8% (inactive) and 56% (inactive)
7 | CCN(CC)CCC(CNc1c2ccc([N+](=O)[O-])cc2nc2cc(OC)c(OC)cc12)c1ccccc1 (centres undefined) | -39.9% (active) and -76.5% (active)
8 | CN(C)c1ccc2nc3ccc(N)cc3[n+](-c3ccccc3)c2c1 | 66.1% (inactive) and 40.3% (inactive)
9 | O=C(/C=C/c1ccccn1)c1ccccc1O | 100% (inactive) and 113% (inactive)
10 | CCCCCN(CCCCC)CC(O)c1cc2c(c3ccccc13)CCCC2 (centres undefined) | 71.3% (inactive) and 38.5% (inactive)
11 | O=C(Nc1ccc(Br)cc1)c1cc(Br)ccc1O | -15.9% (active) and 1.23% (active)
12 | Clc1ccc(NC(Nc2ccc(Cl)cc2)C(Cl)(Cl)Cl)cc1 | 81.4% (inactive) and 104% (inactive)
13 | NC(=S)N/N=C(\c1ccc(Br)cc1)C1CC1 | 101% (inactive) and 83.7% (inactive)
14 | CC[N+](CC)(CC(=O)Nc1c(C)cccc1C)Cc1ccccc1 | 110% (inactive) and 93.8% (inactive)
15 | NS(=O)(=O)c1cc2c(cc1Cl)NC(C(Cl)Cl)NS2(=O)=O (centres undefined) | 98.8% (inactive) and 101% (inactive)
16 | CC(=O)c1ccccc1O | 98.4% (inactive) and 89.7% (inactive) and 98.2% (inactive)
17 | Cc1n[nH]c(=O)n(/N=C\c2c[nH]c3ccccc23)c1=O | 94.2% (inactive)
18 | COc1cc2c(c(OC)c1OC)-c1ccc(OC)c(=O)cc1[C@@H](NC(C)=O)CC2 | 47.7% (inactive) and 32.9% (inactive) and 36.1% (inactive)
19 | O[C@H](c1cc(C(F)(F)F)nc2c(C(F)(F)F)cccc12)[C@@H]1CCCCN1 | 68.6% (inactive) and 52% (inactive)
20 | COc1cc2nc(N3CCN(C(=O)C4COc5ccccc5O4)CC3)nc(N)c2cc1OC (centres undefined) | 123% (inactive) and 75.6% (inactive) and 99.4% (inactive)
21 | COc1ccc(-c2cn[nH]c2-c2cc(OC)c(OC)c(OC)c2)cc1N | 45.3% (inactive) and 36.2% (inactive)
22 | CC1CCCC(=O)O1 (centres undefined) | 106% (inactive)
23 | CCNC(=O)Nc1ccc(-c2nc3c(c(N4CCOC[C@@H]4C)n2)CCN(C2COC2)C3)cc1 | 39.3% (inactive) and 12.1% (inactive)

system: HOP-62 NSCLC; test: as above; settings: 10 µM unless noted

Row | Structure (SMILES) | growth
24 | CC(=O)Nc1cccc2c1CCCC2 | 91.8% (inactive) and 84% (inactive)
25 | Clc1ccc(SSc2ccc(Cl)cc2)cc1 | 102% (inactive) and 98% (inactive)
26 | Cc1nnc(NC/C=C/c2ccccc2)s1 | 88.7% (inactive) and 111% (inactive)
27 | Cc1cccc(/C=C\C(=O)c2ccccc2)c1 | 98.5% (inactive) and 111% (inactive)
28 | COC(=O)[C@H]1CCCN1C(=O)C1CCCN1C(=O)[C@@H](Cc1ccccc1)NC(=S)Nc1cc(C(F)(F)F)cc(C(F)(F)F)c1 (some centres undefined) | 105% (inactive) and 97.9% (inactive)
29 | CNc1cc(-c2cccc(OC(F)(F)F)c2)nc2ccc(N3CCCC3)cc12 | 74.6% (inactive) and 45.7% (inactive) and 33.4% (inactive)
30 | O=[N+]([O-])c1ccc(-n2[nH]nnc2=S)cc1 | 102% (inactive)
31 | O=[N+]([O-])c1ccc(Oc2ccccc2)cc1 | 106% (inactive) and 95.9% (inactive)
32 | CC(C(=O)O)n1cc(C#N)c(=O)[nH]c1=O (centres undefined) | 92.5% (inactive) and 98.8% (inactive)
33 | CNC(=O)c1cc(Oc2ccc(NC(=O)Nc3ccc(Cl)c(C(F)(F)F)c3)cc2)ccn1 | 5.13% (active) and 22.5% (inactive)
34 | COc1ccc(/C(C#N)=C/c2ccccn2)cc1 | 112% (inactive) and 109% (inactive)
35 | Nc1n[nH]c(=S)n1-c1ccc(Cl)cc1 | 94.5% (inactive)
36 | CCOC(=O)C(C(=O)OCC)C(c1ccccc1)N1CCN(c2ccccc2)CC1 (centres undefined) | 116% (inactive) and 105% (inactive)
37 | OCCN1CCN(CCO)CC1 | 100% (inactive) and 79.5% (inactive) and 106% (inactive)
38 | CC1=C(/C=C/C(C)=C/C=C/C(C)=C/C=N/NC(=S)NC(=S)N/N=C/C=C(C)/C=C/C=C(C)/C=C/C2=C(C)CCCC2(C)C)C(C)(C)CCC1 | -7.59% (active)
39 | NC(=O)NO | 109% (inactive) and 73.2% (inactive)
40 | CN(Cc1ccccc1)Cc1ccccc1 | 93% (inactive)
41 | O=C(Cc1cccc2ccccc12)N/N=C/c1ccc2c(c1)CCC2 | 67.1% (inactive)

Row | Structure (SMILES) | growth
42 | O=C(CN1CCN(c2cc3c(cc2F)c(=O)c(C(=O)O)cn3C2CC2)CC1)Nc1ccc(Cl)cc1 | 71.7% (inactive) and 100% (inactive)
43 | CCN(CC)CCC(CNc1c2ccc([N+](=O)[O-])cc2nc2cc(OC)c(OC)cc12)c1ccccc1 (centres undefined) | -9.52% (active) and -86.4% (active)
44 | CN(C)c1ccc2nc3ccc(N)cc3[n+](-c3ccccc3)c2c1 | 12.6% (inactive) and 42.7% (inactive)
45 | O=C(/C=C/c1ccccn1)c1ccccc1O | 79.5% (inactive) and 72.2% (inactive)
46 | CCCCCN(CCCCC)CC(O)c1cc2c(c3ccccc13)CCCC2 (centres undefined) | 36.2% (inactive) and 75.6% (inactive)
47 | O=C(Nc1ccc(Br)cc1)c1cc(Br)ccc1O | 20.2% (inactive) and -5.46% (active)
48 | Clc1ccc(NC(Nc2ccc(Cl)cc2)C(Cl)(Cl)Cl)cc1 | 61.3% (inactive) and 86.3% (inactive)
49 | NC(=S)N/N=C(\c1ccc(Br)cc1)C1CC1 | 96.4% (inactive) and 87% (inactive)
50 | CC[N+](CC)(CC(=O)Nc1c(C)cccc1C)Cc1ccccc1 | 85.2% (inactive) and 93.2% (inactive)
51 | NS(=O)(=O)c1cc2c(cc1Cl)NC(C(Cl)Cl)NS2(=O)=O (centres undefined) | 104% (inactive) and 122% (inactive)
52 | CC(=O)c1ccccc1O | 101% (inactive) and 87.7% (inactive) and 103% (inactive)
53 | Cc1n[nH]c(=O)n(/N=C\c2c[nH]c3ccccc23)c1=O | 96.1% (inactive)
54 | COc1cc2c(c(OC)c1OC)-c1ccc(OC)c(=O)cc1[C@@H](NC(C)=O)CC2 | 31.2% (inactive) and 24.6% (inactive) and 20% (inactive)
55 | O[C@H](c1cc(C(F)(F)F)nc2c(C(F)(F)F)cccc12)[C@@H]1CCCCN1 | 71.3% (inactive) and 74.6% (inactive)
56 | COc1cc2nc(N3CCN(C(=O)C4COc5ccccc5O4)CC3)nc(N)c2cc1OC (centres undefined) | 102% (inactive) and 96.4% (inactive) and 110% (inactive)
57 | COc1ccc(-c2cn[nH]c2-c2cc(OC)c(OC)c(OC)c2)cc1N | 52.2% (inactive) and 35.6% (inactive)
58 | CC1CCCC(=O)O1 (centres undefined) | 94.3% (inactive) and 96.5% (inactive)
59 | CCNC(=O)Nc1ccc(-c2nc3c(c(N4CCOC[C@@H]4C)n2)CCN(C2COC2)C3)cc1 | 43.3% (inactive) and 0.37% (active)
